Measurements reported in article PMC5540273 (PLoS ONE, 2017).

What was measured:
Settings in all cases: concentration: 1 μM,replicates: in singlicate; n = 1
ERK1 = test system: T1, ERK1
T1 construct: gene MAPK3

ERK2 = test system: T2, ERK2
T2 construct: gene MAPK1

ERK3 = test system: T3, ERK3
T3 construct: gene MAPK6

ERK4 = test system: T4, ERK4
T4 construct: gene MAPK4

ERK5 = test system: T5, ERK5
T5 construct: gene MAPK7

ERK8 = test system: T6, ERK8
T6 construct: gene MAPK15

ERN1 = test system: ERN1
FAK = test system: T7, FAK
T7 construct: gene PTK2

FER = test system: FER
FES = test system: FES
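Note: KINOMEscan kinase panel screen.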

SMILES	%Inh (ERK1) [%]	%Inh (ERK2) [%]	%Inh (ERK3) [%]	%Inh (ERK4) [%]	%Inh (ERK5) [%]	%Inh (ERK8) [%]	%Inh (ERN1) [%]	%Inh (FAK) [%]	%Inh (FER) [%]	%Inh (FES) [%]
O=c1[nH]cc(-c2ccc(O)cc2)c2sc(-c3ccncc3)cc12 [GSK1033723]	0	0	11	1	0	0	0	0	1	13
COC(=O)Nc1nc2cc(Oc3ccc(NC(=O)Nc4cc(C(F)(F)F)ccc4Cl)cc3)ccc2[nH]1.Cl [GW697465]	0	0	6	0	0	90.9	0	0	24	0
CC(=O)Nc1ccc(-c2cc3ncnc(SCC(=O)O)c3s2)cc1	0	9	0	0	0	27	10	1	0	14
CC(C)c1nc(-c2cccc(NS(=O)(=O)c3ccccc3)c2)c(-c2ccnc(Nc3ccc4c(c3)CN(C)CC4)n2)s1 [GSK1649598]	0	0	0	43	11	0	63	0	23	0
NC(=O)Nc1sc(-c2ccc(F)cc2)cc1C(N)=O [GW789449]	0	16	0	0	10	10	27	5	0	11
O=C(Nc1cccc(Oc2ccc3nccn3n2)c1)Nc1cccc(C(F)(F)F)c1	0	0	0	1	2	18	6	2	0	2
NC(=O)c1ccc(-c2cc3ncnc(SCC(=O)O)c3s2)cc1	0	4	0	0	0	63	0	0	0	16
